Source: PubChem BioAssay
IDH1 R132H inh = inhibitors of human mutant IDH1 R132H; O75874; Potency, µM (doses to about 76.6 µM), for the others: at the top dose activity change, negative = inhibition, actives largely listed as inhibitors; AID 602179; 390,000 compounds, 0.093% hits; IDH1-R132H enzyme, NADPH consumption, diaphorase/resazurin fluorescence; note: potency is the fitted concentration of half-maximal effect; % is set by controls: 0 for no effect and ±100 for the full control effect; nearly all actives have a fitted effect of over 65% in size
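IDH1-R132H (0.5 ug/mL dispensed) in pH 7.5 Tris buffer was preincubated 30 min with compound, then given a substrate mix of 0.016 mM NADPH and 2 mM alpha-KG for 80 min at room temperature; remaining NADPH was read by diaphorase/resazurin fluorescence.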
CCT modulator = cytosolic chaperonin activity modulation; purified chaperonin ATPase assay, HTRF ADP detection, 30 min; activity change, % (test concentration not listed), hits read low; 360,000 compounds, 0.3% hits; AID 651819; in the data active = activity change below about -30%; note: % is set by controls: 0 for no effect and ±100 for the full control effect
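First, chaperonin was dispensed at 40 nM or 20 nM final depending on batch activity. Next, compounds were pinned at 76 uM and ATP added at 10 uM. After 30 min at 37 °C, ADP detection reagents ran 30 min at ambient temperature.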
GRP78 ERSR act = induces the endoplasmic reticulum stress response in human glioma cells; Potency, µM, for inactives: at the top dose activation, hits mostly activators; U87-MG GRP78 promoter luciferase reporter, 16 h; 420,000 compounds, 0.02% hits; AID 602332; note: potency is the fitted concentration of half-maximal effect; series mostly up to about 76 µM; % of control where 0% means no effect; nearly all actives have a fitted effect of over 35% in size
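Stably transfected U87-MG human glioma cells carrying a GRP78-based luminescent sensor were seeded at 1000 cells/well, pin-dosed with compounds and incubated 16 h. Luciferase reagent was then added, and end-point luminescence was read after 10 min at room temperature.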
GLS inh = blocks human kidney-isoform glutaminase activity; AID 624170; GLS enzymatic activity, qHTS titration; O94925; 410,000 compounds, 0.21% hits; Potency, µM (top dose mostly 45.5 µM), without a hit: top-dose activity change, negative = inhibition, usual class: inhibitors; note: potency is the fitted concentration of half-maximal effect; % is set by controls: 0 for no effect and ±100 for the full control effect
Target sequence (O94925 whole entry, looked up, canonical isoform): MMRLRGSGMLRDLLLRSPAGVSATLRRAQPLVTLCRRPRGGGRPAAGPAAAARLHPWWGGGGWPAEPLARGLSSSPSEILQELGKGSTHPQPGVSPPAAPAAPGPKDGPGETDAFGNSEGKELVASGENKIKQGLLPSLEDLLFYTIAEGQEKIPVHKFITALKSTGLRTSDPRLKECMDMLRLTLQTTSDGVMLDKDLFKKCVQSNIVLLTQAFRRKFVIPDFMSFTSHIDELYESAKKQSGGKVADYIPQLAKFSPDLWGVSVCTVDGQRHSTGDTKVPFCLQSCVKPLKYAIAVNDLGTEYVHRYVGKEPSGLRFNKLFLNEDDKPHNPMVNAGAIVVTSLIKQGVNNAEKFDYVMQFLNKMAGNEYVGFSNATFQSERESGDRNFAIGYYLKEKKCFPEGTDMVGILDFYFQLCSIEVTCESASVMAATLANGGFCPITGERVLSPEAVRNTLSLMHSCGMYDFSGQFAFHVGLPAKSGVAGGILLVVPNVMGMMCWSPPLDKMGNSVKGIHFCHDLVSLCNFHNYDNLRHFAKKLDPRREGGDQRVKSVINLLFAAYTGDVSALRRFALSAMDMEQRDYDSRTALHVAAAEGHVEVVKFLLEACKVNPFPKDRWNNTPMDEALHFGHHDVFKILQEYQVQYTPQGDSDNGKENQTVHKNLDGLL
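hKGA; 45 mM KH2PO4 pH 8.2 + 0.02% Tween-20; cpd via pin tool; 1 mM Gln soln; GluOx/HRP/Amplex Red; RT 30 min; fluor. t0 & final.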
pAkt inh = inhibitors of Akt phosphorylation; activity change, % for hits at 50 µM; 360,000 compounds, 0.32% hits; Neuro2A IGF-stimulated pAkt S473 HTRF, 20 min; hits give low values; AID 651550; in the data active = activity change below about -80%; inconclusive = mostly about -51% to -80%; note: % is set by controls: 0 for no effect and ±100 for the full control effect
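Neuro2A cells in DMEM with 0.5% FBS, overnight at 37 deg C, given compound at single 50 µM final, then IGF (6 nM final) for 20 min at 37 deg C. Lysed; phospho-Akt Ser473 by HTRF after 24 h, 665/615 ratio.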
Mm-Cpn inhibitor = M. maripaludis TRiC chaperonin inhibition; 330,000 compounds, 0.031% hits; purified Mm-Cpn ATPase, ADP Transcreener TR-FRET; Potency, µM (top dose mostly 76.9 µM), for the others: at the top dose activity, negative = inhibition, hits mostly inhibitors; note: potency is the fitted concentration of half-maximal effect; % is set by controls: 0 for no effect and ±100 for the full control effect; nearly all actives have a fitted effect of over 80% in size
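Compound-treated chaperonin, 25 nM final, turns over 10 uM ATP at 37°C for 30 min following a 10 min preincubation; ADP generated competes with ADP-d2 for Eu-cryptate antibody, lowering FRET.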
Starred values were filed as active, the others as inactive; i = inactive; u = inconclusive; x = no result shown; [ ] = dose if it differs, or a comment. Shown are actives, neighbours in structure and some others; about 0.85% of the full set was active somewhere. Unless noted, calls come from the whole dose curve; as a rule, active = well fitted curve in the direction sought with a large enough effect; inconclusive = small, poorly fitted or top-dose-only effect, or another doubt; inactive = no such curve, though single readings can be large; an effect the other way counts as inactive or inconclusive.

SMILES	IDH1 R132H inh	CCT modulator	GRP78 ERSR act	GLS inh	pAkt inh	Mm-Cpn inhibitor
COCCN1CCN(C(=O)c2cnn(-c3nccc(-c4cc5ccccc5o4)n3)c2C2CC2)CC1	x	x	-3.2%	x	x	x
Cc1cccc(NC(=O)CCc2ccccc2)c1C	7.5%	-49.3*	-6.8%	1.4%	i	1.3%
N#CCC(=O)Nc1ccc(C(=O)NNC(=S)NC2CCCCC2)cc1	3.0%	-3.2	-4.5%	17.8µM*	i	1.3%
COc1ccc2cc(C(=O)NCc3ccco3)c(=Nc3ccc(C(=O)O)cc3)oc2c1	0.0%	0.3	0.6%	-15.6%	-111.8%*	-0.1%
Cc1ncc2c(c1CNC(=O)c1cncs1)CCN(C(=O)c1cccc(-c3cccc(F)c3)c1)C2	x	x	-2.8%	x	x	x
COc1cc(CN2CCC3(CCC(CNC(=O)c4ccccc4)O3)CC2)cc(OC)c1 (configuration not stated)	x	x	-2.0%	x	x	x
COc1cc2c(cc1OC)CN(CC(=O)Nc1ccc(C#N)cc1)CC2	-7.7%	-0.3	-2.8%	2.5%	-106.8%*	0.3%
Cc1ccc2c(C(=O)CN3CCCCC3CCO)c(C)[nH]c2c1 (configuration not stated)	3.3%	-2.7	-3.0%	5.3%	i	-2.1%
CN(C)/C=C(\C#N)C(=O)c1cccc(Oc2ccc(Br)cc2)c1	7.3%	-1.0	1.7%	8.8%	-111.7%*	-1.7%
CC(C)(C)C1=Nn2c(nnc2-c2ccccc2F)SC1	2.7%	-1.6	-1.4%	4.7%	i	0.1%
C/C=C/c1ccc(OCCCCN2CC(C)CC(C)C2)c(OC)c1 (configuration not stated)	3.1%	-0.1	-3.0%	-2.9%	i	-5.8%[15.4 µM]
C/C=C/c1ccc(OCCCCN2CCN(CC)CC2)c(OC)c1	8.8%	-58.4*	0.9%	3.5%	i	0.3%
Cc1ncc2c(c1CNC(=O)c1ccc3c(c1)OCO3)CCN(C(=O)c1ccoc1)C2	x	x	-4.1%	x	x	x
COC(=O)C1=C(C)N(C2CCCCC2)C(=O)C1	0.0%	0.5	-2.9%	16.2%	i	2.5%
N#Cc1c(SCC(N)=O)nc(-c2ccccc2)c2c1CCCC2	-2.1%	-1.5	-5.4%	7.3%	-110.6%*	-5.8%
COCCNC(=O)CCn1c(=O)oc2ccccc21	8.3%	-1.7	11.8%	-9.2%	-109.4%*	1.1%
CCOCCCNC(=O)C(c1ccc(OC)cc1)N(Cc1ccc2c(c1)OCO2)C(=O)c1cnccn1 (configuration not stated)	4.7%	-64.7*	-3.2%	-9.0%	i	-1.0%
Cc1sc(NC(=O)c2ccco2)c(C(c2cccnc2)N2CCN(CCO)CC2)c1C (configuration not stated)	4.9%	-0.6	7.8%	8.9%	i	0.7%
CSc1nc(C)c2c(n1)N(c1ccc(F)cc1)CC2	-1.2%	0.1	-1.4%	-0.1%	-110.6%*	-6.4%
CCCCNC(=O)OCCNC(=O)NC	1.1%	-0.8	-0.1%	0.1%	-83.2%*	0.0%
COc1cc(=O)n2c(c1C(=O)NC(C)c1ccco1)CCN(C(=O)c1cc(C)cc(C)c1)CC2 (configuration not stated)	x	x	5.2%	x	x	x
CC1Oc2ccccc2C=C1/C=C1/SC(N2CCOCC2)=NC1=O (configuration not stated)	4.6%	-38.6*	7.2%	4.1%	i	-0.2%
CCN(CCO)C(=O)c1cnn(-c2ncc3c(n2)-c2ccccc2CCC3)c1C1CC1	x	x	6.6%	x	x	x
CC(C)=CC(=O)OCC(=O)Nc1ccccc1Cl	0.0%	-54.4*	1.8%	-6.7%	i	1.3%
O=C1/C(=C/c2cccnc2)CC/C1=C\c1cccnc1	-6.2%	2.4	-1.2%	-3.3%	i	3.2%
SMILES	IDH1 R132H inh	CCT modulator	GRP78 ERSR act	GLS inh	pAkt inh	Mm-Cpn inhibitor
O=C(C=Cc1cccc(O)c1)c1ccccc1O	9.4%	2.6	-4.6%	22.6%	i	x
Cn1nccc1C(=O)NCC1CCC2(CCN(Cc3cccc4ncccc34)CC2)O1 (configuration not stated)	x	x	-4.6%	x	x	x
O=[N+]([O-])c1ccc(O/N=[N+](\[O-])N2CCN(c3ccccc3)CC2)c([N+](=O)[O-])c1	x	x	-10.0%	x	x	x
COC(=O)C1CCCCN1Cc1nc(N(C)C)c2ccccc2n1 (configuration not stated)	x	x	-1.1%	x	x	x
COc1ccc(NC(=O)/C=C/C(=O)O)cc1Cl	-7.9%	-0.9	-4.7%	3.3%	i	6.31µM*
COC(=O)c1c(OCCN2CCCCC2)cc(=O)n2c1CCN(Cc1cccc3nccnc13)CC2	x	x	-0.7%	x	x	x
COC(=O)c1cccc(C(=O)N2CCc3c(cnc(C)c3CNC(=O)/C=C/c3cccs3)C2)c1	x	x	-2.0%	x	x	x
COc1ccccc1-c1sc2cc3c(cc2c1C#Cc1ccccn1)OCO3	17.3%	0.4	1.0%	-0.6%	i	31.6µM*
CN(C)c1ccc(NC(=O)COC(=O)c2cc(Cl)ccc2[N+](=O)[O-])cc1	5.5%	-90.1*	0.4%	28.4%	i	1.9%
Cc1c(/C=N/NC(=O)c2ccc(O)cc2)c2ccccn2c1C(=O)c1ccc(F)cc1	-0.1%	0.1	-2.1%	4.2%	i	1.9%
COc1ccc(N2CCN(CCCNC(=O)C3CCC(CNc4nc(=S)[nH]c5ccccc45)CC3)CC2)cc1 (configuration not stated)	9.7%	0.9	-0.7%	-2.2%	i	-4.2%
O=C(Cn1ccc2ccccc2c1=O)NCCC(=O)NC1CCN(Cc2ccccc2)CC1	4.7%	-31.0*	-4.1%	0.8%	i	-3.8%
Cc1noc(NS(=O)(=O)c2ccc(NC(=O)Nc3ccc(Cl)c(Cl)c3)cc2)c1C	-2.2%	1.0	10.9%	9.6%	-106.9%*	2.5%
O=C(Nc1nccs1)c1cccc(S(=O)(=O)N2CCOCC2)c1	2.9%	-2.5	-0.3%	1.5%	-114.0%*	0.9%
CC1(C)C(/C=C/C=C/C=C/C=C2\N(CCCCS(=O)(=O)O)c3ccc4ccccc4c3C2(C)C)=[N+](CCCCS(=O)(=O)[O-])c2ccc3ccccc3c21	u	0.4	-4.4%	6.31µM*	i	x
CCCCOc1ccc(N2C(N)=NC(N)=NC23CCCCC3)cc1	1.3%	1.8	3.9%	0.6%	i	-0.7%
CC(C)CCN1CN(S(=O)(=O)c2cccs2)c2nc3ccccc3nc21	-16.5%	-2.4	1.4%	3.5%	-106.5%*	-1.1%
O=C(NCc1ccco1)C(c1ccccc1)N(CC1CCCO1)C(=O)Cn1nnc2ccccc21 (configuration not stated)	-0.6%	-2.8	-1.0%	16.0%	i	1.3%
Cc1c(C#N)c2ncnc(N)c2n1-c1ccccc1	7.0%	2.5	-3.6%	-8.7%	-103.7%*	-0.3%
COc1ccc(NC(=S)N2CCN(C(c3ccccc3)c3ccccc3)CC2)cc1OC	-0.7%	1.0	-0.5%	-4.5%	i	0.2%
Cc1occc1C(=O)Nc1cccc(-c2nc(CNC(=O)c3ccc(N4CCCCC4)cc3)c(C)o2)c1	x	x	-2.3%	x	x	x
CC(O)(COc1ccccc1)c1ccc2c(c1)CN(C/C=C/c1ccco1)CCO2 (configuration not stated)	x	x	9.5%	x	x	x
